The results in this text go back to PubChem BioAssay AID932 (The Scripps Research Institute Molecular Screening Center, 2007).

Screen size: about 200,000 compounds; about 5,100 (2.5%) were called active. For the sample, actives were picked, then their nearest neighbours and some compounds at random. Values without a mark were called inactive.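 How the source made its calls: active means activation above the screen-wide mean activation plus 3 SD (cut at about 130% in these data); inactive means the rest.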

This test is described as follows: potentiators of IFN-gamma driven STAT1 reporter – cell-based, HTS, luciferase reporter, primary screen (AID 932).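 Further: raw ratio to IFN-gamma control signal so 100% means no change and 0% no light.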 The following applies: NIH 3T3 STAT1-luciferase reporter, luminescence, at 5.5 µM, active compounds read high, 100% = IFN-gamma alone, no compound. On the technique in general: In a reporter assay the amount or activity of a reporter protein is the signal.
Turning to `COc1ccc(Cc2nnc(NC(=O)c3cc(OC)c(OC)c(OC)c3)s2)cc1OC`, the activation (% of control) is 89.1%.
As for `Cc1ccc(NC(=S)Nc2ncccc2C)c(C)c1`, the figure is 134% (active); as for `COc1ccc(Nc2nc(Cl)nc(NCc3ccco3)n2)cc1`, 104%; as for `CCOc1ccc(/C=N/Nc2nncc(-c3ccccc3)n2)cc1OC`, 107%.
In the case of `CCOC(=O)c1cnc2[nH]c3ccccc3n2c1=O` it was 104%.
In the case of `C/C(=N/NS(=O)(=O)c1ccccc1)c1ccc(NC(=O)C(F)(F)F)cc1` it was 105%.
For `O=[N+]([O-])c1ccc(NCCCO)c(C(F)(F)F)c1`, the activation (% of control) was 105%.
As for `CCNC(=S)N1CCC(c2nc3cc(C)c(C)cc3[nH]2)CC1`, the figure is 96.7%; as for `O=C(CSc1ccc(-c2cccs2)nn1)Nc1ccccc1F`, 104%.
Regarding `S=C(NCCc1ccccc1)N1CCCCC1`, the activation (% of control) was 122%.
As for `CCC(=O)Nc1ccc(C(=O)N2CCN(C(=O)c3ccco3)CC2)cc1`, the figure is 99.8%; as for `CCN(CCn1cccn1)Cc1cn[nH]c1-c1ccc(OC)cc1F`, 89%; as for `Cc1cc(Br)ccc1NC(=O)C1CCCO1` (stereo unspecified), 107%.
As for `COc1ccc(-n2ncc3c(N4CCc5ccccc54)ncnc32)cc1`, the figure is 137% (active); as for `Cc1cc(C)n2nc(C(=O)N3CCN(Cc4ccc5c(c4)OCO5)CC3)nc2n1`, 108%; as for `Cc1nonc1C1CCCN1Cc1nc(-c2ccc(F)cc2F)oc1C` (stereo unspecified), 96%.
Regarding `O=C(Cn1ncc(N2CCCC2)c(Br)c1=O)c1ccc(Cl)cc1`, the activation (% of control) was 130% (active).
As for `Cc1ccc(OCCOCCOc2ccc(Br)cc2/C=N\NC(=O)c2ccncc2)cc1`, the figure is 102%; as for `O=C(NCCCN1CCN(c2ccc(F)cc2)CC1)Nc1ccc([N+](=O)[O-])cc1`, 88.3%; as for `Cc1ccc2sc(NNC(=O)c3ccc4c(c3)OCCO4)nc2c1C`, 104%.
As for `CSc1ncccc1C(=O)Nc1nc2ccc(F)cc2s1`, the figure is 123%; as for `Cc1ccc(-n2[nH]c(C)c(/C=N/NC(=O)c3cccc([N+](=O)[O-])c3)c2=O)cc1C`, 101%.
As for `CC(C)c1ccc(C(=O)NCCCc2ccccc2)cc1`, the figure is 131% (active); as for `O=C(Nc1ccccc1)c1ccc2nsnc2c1`, 113%; as for `O=C(Cc1c(F)cccc1Cl)Nc1ccc(-n2cnnn2)cc1`, 98.6%.
For the molecule `COc1ccc(/C(N)=N/OC(=O)Oc2ccccc2)cc1`, the activation (% of control) is 98.3%.
As for `O=C(Nc1nnc(C2COc3ccccc3O2)o1)c1ccc(F)cc1` (stereo unspecified), the figure is 98.5%.
For the molecule `O=C1c2ccccc2NC(c2ccc(-c3cccc(Cl)c3)o2)N1O` (stereo unspecified), the activation (% of control) is 132% (active).
For the molecule `Fc1ccc2nc(Nc3nc4c(s3)CCCC4)sc2c1`, the activation (% of control) is 162% (active).
With `COc1cc(C(=O)NCc2ccc3c(c2)cc(C)n3C)cc(OC)c1OC`, the activation (% of control) was 89.2%.
As for `CCOC(=O)C1(CCOc2ccccc2)CCN(C(=O)c2cncs2)CC1`, the figure is 99.2%; as for `Cc1[nH][nH]c(=O)c1C(c1ccc2c(c1)OCO2)c1c(C)[nH][nH]c1=O`, 101%.
In the case of `O=C(Nc1ccc(Cl)cn1)c1cnn2cccnc12` it was 153% (active); in that of `CCOC(=O)C1CCN(c2ccc(C(=O)O)cc2[N+](=O)[O-])CC1`, 98.3%.
As to `O=C(Nc1ccc2c(c1)OCCO2)c1ccc(Cl)c(S(=O)(=O)N2CCCCC2)c1`, the activation (% of control) was 96.8%.
In the case of `O=C(c1cccc(C(=O)N2CCc3ccccc32)n1)N1CCc2ccccc21` it was 95.1%.
On to `COc1ccc(-c2nc3cnccn3c2NC(C)(C)CC(C)(C)C)cc1O`, for which the activation (% of control) is 102%.
As for `O=C1NC(c2cccc(Cl)c2)Nc2ccccc21` (stereo unspecified), the figure is 107%; as for `Nc1ccc(-c2sc(N)nc2-c2ccccc2)cc1`, 94.5%; as for `CN1C=CC=C/C1=C1\SC(=S)N(Cc2ccccc2)C1=O`, 104%.
Consider `CCN(CCn1cccn1)C(=O)CC1C(=O)NCCN1Cc1cccc(OC)c1OC` (stereo unspecified), for which the activation (% of control) is 96.3%.
On to `Cn1cccc1C(C#N)c1ccccc1C#N` (stereo unspecified), for which the activation (% of control) is 100%.
In the case of `O=C(Nc1ccn(Cc2ccccc2)n1)c1cccc(F)c1` it was 131% (active); in that of `O=C1CC(c2ccccc2)=NN1c1ccc([N+](=O)[O-])cc1`, 104%.
In the case of `O=C(C[n+]1ccccc1)N/N=C/c1ccc(O)cc1` it was 97.6%; in that of `O=C(C1=C[C@H](c2coc3ccccc3c2=O)C[C@H](OCc2ccc(CO)cc2)O1)N1CCOCC1`, 102%.
As for `ClC1(Cl)CC1CSc1ncn[nH]1` (stereo unspecified), the figure is 102%; as for `O=C(CN1CCN(c2ccc(O)cc2)CC1)NC1CCCc2ccccc21` (stereo unspecified), 101%.
For `CCc1ccc(CN(C)C(=O)CCc2nnc(-c3ccc(-c4ccccc4)cc3)o2)nc1`, the activation (% of control) was 93.4%.
Turning to `Cc1cccc(N2CCN(C(=O)/C=C/c3ccco3)CC2)c1C`, the activation (% of control) is 99.5%.
For `Cc1ccc(NCc2n[nH]c(=S)n2-c2ccccc2)cc1Cl`, the activation (% of control) was 114%.
As for `CCSc1sc(CC)cc1C=O`, the figure is 107%; as for `COC(=O)c1cc(NC(=O)C2C3C=CC(C3)C2C(=O)O)cc(C(=O)OC)c1` (stereo unspecified), 101%.
In the case of `O=C(COc1ccccc1Cl)Nc1ccc(C(=O)c2ccc(C(=O)O)cc2)cc1`, the activation (% of control) was 98%.
In the case of `O=C(Cn1c(-c2cncs2)nc2ccccc21)NC1CCCC1`, the activation (% of control) is 103%.
In the case of `O=C(CN1CCCCC1)Nc1ccccc1Cl` it was 103%; in that of `CCc1nnc(NC(=O)c2cccc(S(=O)(=O)N(C)c3ccc(OC)cc3)c2)s1`, 86.1%.
With `COc1ccc(-c2nc(-c3ccccc3)no2)c(OC)c1`, the activation (% of control) was 43.8%.
In the case of `O=C(NCCc1c[nH]c2ccccc12)c1cc2ccccc2oc1=O` it was 143% (active); in that of `COc1cccc(CNC(=O)CCN2C(=S)NC(C)(C)CC2C)c1` (stereo unspecified), 100%; in that of `Cn1cc(CN2CCC(C(O)CCc3ccccc3)CC2)c(-c2ccccc2F)n1` (stereo unspecified), 97.4%.
Consider `CCOC(=O)c1c(CN(C)C)n(-c2ccccc2)c2cc(Br)c(O)cc12`, for which the activation (% of control) is 101%.
As to `c1ccc(CN2CCC(N=C3NN=C(c4ccc5c(c4)OCCO5)CS3)CC2)cc1`, the activation (% of control) was 114%.
Consider `Cc1ccc(N/C=C/C(=O)c2ccccc2)cc1C`, for which the activation (% of control) is 142% (active).
In the case of `COC(=O)c1ccccc1SC1CC(=O)N(c2cccc(C)c2)C1=O` (stereo unspecified) it was 94.5%; in that of `Cc1nn(Cc2ccc(Cl)cc2)c(Cl)c1/C=N/NC(=O)c1cccnc1`, 94.4%.
As for `COc1ccc(C2(CNC(=O)Cc3ccc(OC)c(OC)c3)CCCC2)cc1`, the figure is 94.7%; as for `Cc1ccc(-c2cn3cc([N+](=O)[O-])ccc3n2)cc1`, 133% (active).
As for `CCN(CC)CC(=O)Nc1sc2c(c1C(=O)c1ccccc1C)CCC2`, the figure is 100%; as for `COc1ccccc1-n1c(=S)[nH]c2c(sc(=S)n2-c2ccc(C)cc2C)c1=O`, 97.7%; as for `Cc1noc(C)c1/C=N/Nc1ccc2ccccc2n1`, 157% (active).
Consider `CNC(=S)Nc1ccc([N+](=O)[O-])cc1`, for which the activation (% of control) is 96.9%.
As for `CCc1ccc(C2N3CC4([N+](=O)[O-])CN2CC([N+](=O)[O-])(C3)C4(C)C)cc1` (stereo unspecified), the activation (% of control) is 90.6%.
As for `Cc1ccccc1C(=O)Nc1ccc(N2CCCCCC2)cc1`, the figure is 141% (active); as for `O=C(OCc1ccc(Br)cc1)c1cccc(-c2nnc(-c3ccccc3)o2)c1`, 112%.
As for `Cc1cccc(C)c1NC(=O)C1CCCN1C(=O)OC(C)(C)C` (stereo unspecified), the figure is 104%; as for `CCOC(=O)C1CCCN(C(=O)COc2ccc(N(C)S(=O)(=O)c3ccc(C)cc3)cc2)C1` (stereo unspecified), 102%; as for `COc1cc(N=Cc2c(O)[nH]c3ccccc23)cc(OC)c1OC`, 115%.
In the case of `CSc1nc2ccc(NC(=O)c3c(F)cccc3F)cc2s1` it was 145% (active); in that of `Cc1nc2sc(C(=O)c3ccccc3)c(N)c2c2c1CCCC2`, 113%.
For `COc1ccc2nc(NC(=O)c3ccc(Br)s3)sc2c1`, the activation (% of control) is 158% (active).
In the case of `CCc1ccc(NC(=O)CC2C(=O)NCCN2C(=S)Nc2ccccc2)cc1` (stereo unspecified), the activation (% of control) was 100%.
As for `Cc1nc(-c2ccccc2)sc1C(=O)/C=C/N(C)C`, the figure is 147% (active); as for `COc1ccc(C2CC(c3cccs3)Nc3nnnn32)cc1` (stereo unspecified), 87.6%; as for `Cc1cccc(N=Nc2c(C)[nH]n(-c3ccccc3)c2=O)c1`, 112%.
Turning to `Cn1cc(/C=C/c2nc3ccccc3c(=O)n2-c2cccc([N+](=O)[O-])c2)c2ccccc21`, the activation (% of control) was 85.4%.
Take `CCCNC(=O)c1ccc(Cl)c(Cl)c1`: the activation (% of control) was 98.4%.
As for `Cc1ccoc1C(=O)Nc1cccc(Oc2ccccc2)c1`, the activation (% of control) was 137% (active).
As for `Cc1cccc(NC(=O)Nc2nnc(-c3ccccc3)o2)c1`, the figure is 99.5%.
As to `Cc1ccc(NC(=S)N(CCN(C)C)Cc2cccs2)cc1C`, the activation (% of control) is 97.2%.
As to `COc1cc(C(=O)N[C@@H](C)C(=O)NCc2ccco2)cc(OC)c1OC`, the activation (% of control) is 102%.
On to `O=C(Oc1cccc(N2C(=O)C3C4c5ccccc5C(c5ccccc54)C3C2=O)c1)c1ccco1` (stereo unspecified), for which the activation (% of control) is 102%.
As for `CCC(C)(C)C1CCC(=NNC(=O)c2ccc(Br)o2)CC1` (stereo unspecified), the activation (% of control) was 129% (active).
As for `Cc1ccccc1OCCC(=O)OCC(=O)NC(C)c1ccccc1` (stereo unspecified), the figure is 99.7%; as for `O=C(NC(CC(=O)N1CCN(c2ccccc2)CC1)c1ccccc1)c1ccccc1Cl` (stereo unspecified), 95%; as for `CN(c1ccc(C(=O)NCc2ccccn2)cc1)S(C)(=O)=O`, 106%.
On to `CCCn1nc(C(=O)N2CCCc3ccccc32)c2ccccc2c1=O`, for which the activation (% of control) is 97.4%.
As to `CC(=O)NCC(=O)N1CCCC(C(=O)c2ccc3c4c(cccc24)CC3)C1` (stereo unspecified), the activation (% of control) is 99.2%.
In the case of `CCS(=O)(=O)n1nc(-c2ccc(OC)cc2)nc1SC` it was 112%; in that of `C=CCNC(=O)COC(=O)c1ccccc1C(=O)N(C)C1CCCCC1`, 95.6%; in that of `Cc1ccc(C(=O)COC(=O)c2cccc(N3C(=O)c4c(C)nc5ccccc5c4C3=O)c2)cc1C`, 149% (active).
